From PubChem BioAssay (EPA / NIEHS)
Where “and” joins values, the source holds several entries; their conditions need not be identical. Identical values can stand only once. Inconclusive results are not listed. Calls of active or inactive are those of the source. Rule for the calls, unless noted: active = hit-call score of the fitted dose curve at least 0.9, where 1 is the maximum; inconclusive = response in the unintended direction; inactive = score below 0.9.

What was measured:
[1] = CLD_ACTIN_6hr: CellzDirect (CLD) Gene Expression Assay for Baseline Control (Actin) at 6 hours (AID 2283676);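 note: active means increased actin mRNA relative to DMSO vehicle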
Procedure, shortened: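 Baseline actin transcript level measured by qNPA (S1 nuclease protection, chemiluminescence) in human hepatocyte cultures 6 h after chemical exposure; 0.2% DMSO vehicle as reference, cytotoxicity noted from morphology.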

[2] = read-out: Cytochrome P450 2B6 (Homo sapiens) (UniProt P20813); test: CLD_CYP2B6_6hr: CellzDirect (CLD) Gene Expression Assay for xenobiotic metabolism (CYP2B6) at 6 hours (AID 2283677);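 note: actives raise CYP2B6 transcript above DMSO baseline so AC50 marks an inducer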
Procedure, shortened: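 CYP2B6 transcript levels, read by chemiluminescent qNPA, were fitted for increase versus DMSO baseline; cultured human liver hepatocytes from two donor preparations were harvested 6 h after exposure to test chemicals at multiple concentrations.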

[3] = CCTE_Padilla_ZF_144hpf_TERATOSCORE: (Legacy) CCTE's 144 Hour Post-fertilization zebrafish Assay Teratoscore, Padilla Lab (AID 2283679; active = hit-call score of the fitted dose curve at least 0.9, where 1 is the maximum; inactive = score below 0.9;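 for AC50: zebrafish embryos with chorions exposed by immersion from 6-8 hpf to 5 dpf with daily renewal; teratogenicity score from eye scoring of death hatching and malformations at 144 hpf; higher score means more developmental defects relative to DMSO baseline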)
Procedure, shortened: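 Larvae scored by eye at 144 hpf for death, hatching and malformations after a day in clean Hanks'. Before that, daily-renewed exposure at 80 uM (0.4% DMSO, 26C) from roughly 6-8 hpf through 5 dpf, 4 embryos per chemical.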

[4] = read-out: Glyceraldehyde-3-phosphate dehydrogenase (Homo sapiens) (UniProt P04406); test: CLD_GAPDH_6hr: CellzDirect (CLD) Gene Expression Assay for Baseline Control (Glyceraldehyde 3-phosphate dehydrogenase) at 6 hours (AID 2283681);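 note: active means increased signal relative to DMSO vehicle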
Procedure, shortened: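 GAPDH baseline-control readout from qNPA (S1 nuclease digestion, probe hybridization, chemiluminescence) in lysates of cultured human hepatocytes harvested 6 h post-dosing. Chemicals tested at multiple concentrations versus 0.2% DMSO vehicle; microscopy-based cytotoxicity flagged yes/no.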

[5] = read-out: HMG-CoA synthase (HMGCS2), HMGCS2 (gene 3158); test: CLD_HMGCS2_6hr: CellzDirect (CLD) Gene Expression Assay for HMG-CoA synthase (HMGCS2) at 6 hours (AID 2283682);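 note: actives raise HMGCS2 transcript above the 0.2% DMSO vehicle baseline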
Procedure, shortened: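 HMGCS2 transcript induction read by quantitative nuclease protection with chemiluminescence, 6 h after dosing of primary human hepatocytes. Baseline was 0.2% DMSO vehicle; phase-contrast morphology gave a yes/no cytotoxicity annotation.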

[6] = read-out: ABC Transporter (ABCB1), ABCB1 (gene 5243); test: CLD_ABCB1_24hr: CellzDirect (CLD) Gene Expression Assay for ABC Transporter (ABCB1) at 24 hours (AID 2283684)
Procedure, shortened: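 ABCB1 mRNA induction versus 0.2% DMSO vehicle was read by qNPA chemiluminescence at 24 h. Cultured human hepatocytes from two donor preparations received daily fresh dosing, and phase-contrast cytotoxicity calls were annotated alongside the data.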

[7] = read-out: Cytochrome P450 2C9 (Homo sapiens) (UniProt P11712); test: CLD_CYP2C9_24hr: CellzDirect (CLD) Gene Expression Assay for xenobiotic metabolism (CYP2C9) at 24 hours (AID 2283688)
Procedure, shortened: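 Induction of CYP2C9 mRNA was quantified by quantitative nuclease protection assay (chemiluminescence), gain of signal versus 0.2% DMSO vehicle, 24 h after dosing. Human primary hepatocytes (two donors) received fresh chemical daily at multiple concentrations; morphology-based cytotoxicity flagged yes/no.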

[8] = read-out: Cytochrome P450 3A4 (Homo sapiens) (UniProt P08684); test: CLD_CYP3A4_24hr: CellzDirect (CLD) Gene Expression Assay for xenobiotic metabolism (CYP3A4) at 24 hours (AID 2283689)
Procedure, shortened: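 CYP3A4 mRNA induction read by quantitative nuclease protection (chemiluminescence) 24 hr after dosing. Cultured human hepatocytes (two donor preparations) treated daily, vehicle 0.2% DMSO; phase-contrast morphology annotates cytotoxicity.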

[9] = read-out: sulfotransferase (SULT2A), SULT2A1 (gene 6822); test: CLD_SULT2A_24hr: CellzDirect (CLD) Gene Expression Assay for sulfotransferase (SULT2A) at 24 hours (AID 2283694)
Procedure, shortened: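 mRNA is measured by qNPA: probe hybridisation, S1 nuclease digestion, chemiluminescence, in lysates from human primary hepatocytes harvested 24 h after daily dosing. Vehicle was 0.2% DMSO. Phase-contrast microscopy flagged cytotoxicity (yes/no).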

[10] = read-out: xenobiotic metabolism (CYP1A1), CYP1A1 (gene 1543); test: CLD_CYP1A1_48hr: CellzDirect (CLD) Gene Expression Assay for xenobiotic metabolism (CYP1A1) at 48 hours (AID 2283705)
Procedure, shortened: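 CYP1A1 transcript measured by quantitative nuclease protection (chemiluminescent) 48 h after two daily treatments of human hepatocyte cultures, versus 0.2% DMSO. Morphology-based cytotoxicity flags accompany data; two donor preparations used.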

[11] = read-out: Glyceraldehyde-3-phosphate dehydrogenase (Homo sapiens) (UniProt P04406); test: CLD_GAPDH_48hr: CellzDirect (CLD) Gene Expression Assay for Baseline Control (Glyceraldehyde 3-phosphate dehydrogenase) at 48 hours (AID 2283706);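 note: active means higher GAPDH mRNA than DMSO vehicle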
Procedure, shortened: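 GAPDH baseline-control readout: qNPA chemiluminescent mRNA quantitation in human liver primary cells 48 h after daily dosing on two consecutive days, vehicle 0.2% DMSO; gain of signal fitted against DMSO, cytotoxicity flagged by phase-contrast morphology.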

[12] = read-out: sulfotransferase (SULT2A), SULT2A1 (gene 6822); test: CLD_SULT2A_48hr: CellzDirect (CLD) Gene Expression Assay for sulfotransferase (SULT2A) at 48 hours (AID 2283710);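 note: hits raise SULT2A1 transcript above the 0.2% DMSO vehicle baseline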
Procedure, shortened: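 SULT2A1 transcript measured by qNPA chemiluminescence in human primary hepatocyte cultures after 48 h, with fresh dosing solutions on two consecutive days; gain-of-signal fitting against 0.2% DMSO vehicle; cytotoxicity annotated from phase-contrast morphology.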

[13] = STM_H9_OrnithineISnorm_perc: Stemina devTOX quickPredict H9 human embryonic stem cell (hESC)-based Assay for Ornithine (ORN) Metabolite Biomarker, Normalized (AID 2283712; active = hit-call score of the fitted dose curve at least 0.9, where 1 is the maximum; inactive = score below 0.9;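 note: ornithine released into spent medium during last day measured by mass spectrometry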)
Procedure, shortened: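 Metabolite endpoint from spent media of pluripotent H9 cells treated 72 h with daily re-feeding; ornithine measured by UPLC-HRMS against its 13C spike-in and referenced to the median 0.1% DMSO vehicle response.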

[14] = read-out: Glyceraldehyde-3-phosphate dehydrogenase (Homo sapiens) (UniProt P04406); test: CLD_GAPDH_24hr: CellzDirect (CLD) Gene Expression Assay for Baseline Control (Glyceraldehyde 3-phosphate dehydrogenase) at 24 hours (AID 2283692)
Procedure, shortened: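 GAPDH baseline-control readout: qNPA chemiluminescent mRNA signal in human primary hepatocytes harvested 24 h after daily dosing, normalised to 0.2% DMSO with positive fitting direction; cytotoxicity annotated by phase-contrast morphology.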

[15] = read-out: Cytochrome P450 3A4 (Homo sapiens) (UniProt P08684); test: CLD_CYP3A4_48hr: CellzDirect (CLD) Gene Expression Assay for xenobiotic metabolism (CYP3A4) at 48 hours (AID 2283698)
Procedure, shortened: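 CYP3A4 induction read by qNPA chemiluminescence after 48 h, with fresh dosing solutions on consecutive days, in cultured human hepatocytes (two donors). Vehicle 0.2% DMSO as baseline; microscopy-based cytotoxicity annotated yes/no alongside data.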

[16] = read-out: Cytochrome P450 2C19 (Homo sapiens) (UniProt P33261); test: CLD_CYP2C19_6hr: CellzDirect (CLD) Gene Expression Assay for xenobiotic metabolism (CYP2C19) at 6 hours (AID 2283678)
Procedure, shortened: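 CYP2C19 transcript induction was quantified by quantitative nuclease protection assay with chemiluminescent read-out, 6 h after dosing. Cells were primary human hepatocytes from two donor preparations, given fresh dosing solutions daily in 0.2% DMSO vehicle. Activity was relative to DMSO.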

[17] = read-out: glucuronosyltransferase (UGT1A1), UGT1A1 (gene 54658); test: CLD_UGT1A1_48hr: CellzDirect (CLD) Gene Expression Assay for glucuronosyltransferase (UGT1A1) at 48 hours (AID 2283709);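 note: actives increase expression relative to DMSO so potency refers to induction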
Procedure, shortened: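 Quantitative nuclease protection assay (chemiluminescent) for UGT1A1 mRNA at 48 h in human hepatocyte cultures from two donors, redosed daily with fresh solutions. Induction fitted relative to 0.2% DMSO; phase-contrast morphology annotated cytotoxicity.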

[18] = read-out: xenobiotic metabolism (CYP2C9), CYP2C9 (gene 1559); test: CLD_CYP2C9_48hr: CellzDirect (CLD) Gene Expression Assay for xenobiotic metabolism (CYP1A2) at 48 hours (AID 2283701; active = hit-call score of the fitted dose curve at least 0.9, where 1 is the maximum; inactive = score below 0.9)
Procedure, shortened: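 mRNA level measured by quantitative nuclease protection (S1 digestion, chemiluminescent detection) in lysates of human primary hepatocytes exposed 48 h with daily re-dosing. Induction fitted positively versus 0.2% DMSO; morphology-based cytotoxicity flagged yes/no.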

Measured: AC50

Sequence of Cytochrome P450 2C19 (Homo sapiens) (P33261 whole entry, looked up): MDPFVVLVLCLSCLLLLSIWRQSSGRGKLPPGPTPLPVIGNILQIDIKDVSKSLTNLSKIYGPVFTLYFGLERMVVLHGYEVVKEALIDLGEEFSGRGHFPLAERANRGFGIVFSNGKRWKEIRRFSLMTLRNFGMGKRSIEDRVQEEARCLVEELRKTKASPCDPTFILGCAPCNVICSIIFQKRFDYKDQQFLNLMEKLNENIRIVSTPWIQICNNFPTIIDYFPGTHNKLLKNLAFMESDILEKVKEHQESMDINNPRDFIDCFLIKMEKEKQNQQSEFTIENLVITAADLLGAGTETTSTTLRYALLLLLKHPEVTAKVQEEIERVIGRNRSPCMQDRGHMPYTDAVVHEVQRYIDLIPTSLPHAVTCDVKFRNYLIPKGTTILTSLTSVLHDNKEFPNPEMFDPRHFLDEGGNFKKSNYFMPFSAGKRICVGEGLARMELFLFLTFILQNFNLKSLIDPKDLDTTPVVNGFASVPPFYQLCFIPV
Sequence of Glyceraldehyde-3-phosphate dehydrogenase (Homo sapiens) (P04406 whole entry, looked up): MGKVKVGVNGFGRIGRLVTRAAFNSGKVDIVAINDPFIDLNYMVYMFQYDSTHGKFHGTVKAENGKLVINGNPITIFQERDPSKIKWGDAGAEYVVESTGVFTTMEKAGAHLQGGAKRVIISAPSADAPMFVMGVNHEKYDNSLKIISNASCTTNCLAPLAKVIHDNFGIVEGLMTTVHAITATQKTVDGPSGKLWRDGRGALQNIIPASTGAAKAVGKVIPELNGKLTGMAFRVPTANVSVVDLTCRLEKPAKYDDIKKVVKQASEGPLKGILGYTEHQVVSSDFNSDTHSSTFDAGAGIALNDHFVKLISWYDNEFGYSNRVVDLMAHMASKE
Sequence of Cytochrome P450 3A4 (Homo sapiens) (P08684 whole entry, looked up): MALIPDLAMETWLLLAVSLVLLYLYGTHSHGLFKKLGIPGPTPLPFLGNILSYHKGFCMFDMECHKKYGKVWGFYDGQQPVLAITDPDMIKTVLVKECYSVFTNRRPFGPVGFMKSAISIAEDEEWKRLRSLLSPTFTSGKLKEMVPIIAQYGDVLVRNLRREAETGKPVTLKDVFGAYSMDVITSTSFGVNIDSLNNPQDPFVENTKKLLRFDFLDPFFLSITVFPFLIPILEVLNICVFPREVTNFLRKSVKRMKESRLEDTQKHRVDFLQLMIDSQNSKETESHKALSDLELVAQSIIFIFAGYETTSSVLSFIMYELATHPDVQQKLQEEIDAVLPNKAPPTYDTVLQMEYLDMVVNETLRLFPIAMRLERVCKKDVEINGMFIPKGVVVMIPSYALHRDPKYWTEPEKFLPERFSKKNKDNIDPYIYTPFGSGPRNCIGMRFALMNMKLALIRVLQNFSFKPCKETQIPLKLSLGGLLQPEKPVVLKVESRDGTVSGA

CC(C)(c1ccc(O)cc1)c1ccc(O)cc1
inactive: [1] | [4] | [5] | [6] | [7] | [8] | [9] | [10] | [11] | [12]
active: [2] 14.2 µM | [3] 57 µM and 66.2 µM | [13] 67.3 µM

CCSC(=O)N(CC(C)C)CC(C)C
active: [2] 3.55 µM
inactive: [1] | [3] | [4] | [6] | [14] | [15] | [11] | [12] | [13]

CCC(C)OC(=O)N1CCCCC1CCO (configuration not stated)
inactive: [1] | [2] | [16] | [3] | [4] | [5] | [6] | [14] | [9] | [15] | [10] | [11] | [12]

CCN(CC)C(=O)c1cccc(C)c1
inactive: [1] | [3] | [5] | [6] | [11] | [12]
active: [2] 2.38 µM

CCCOC(=O)c1ccc(C(=O)OCCC)nc1
active: [3] 1.7 µM
inactive: [1] | [16] | [4] | [5] | [6] | [7] | [14] | [9] | [11] | [17] | [12]

N#CSCSc1nc2ccccc2s1
inactive: [1] | [6] | [8] | [14] | [9] | [11]
active: [3] 0.651 µM | [5] 7.13 µM | [10] 7.52 µM | [13] 17.2 µM

CC(C)CCCCCCc1ccc(O)cc1
active: [3] 8.06 µM | [13] 73.4 µM

CCC(O)=C1C(=O)CC(C(=O)O)CC1=O (configuration not stated)
inactive: [3] | [4] | [5] | [6] | [7] | [14] | [10] | [11] | [12]

CN(C)C(=O)Nc1ccc(Cl)c(Cl)c1
active: [2] 4.6 µM | [10] 12.4 µM
inactive: [3] | [5] | [9] | [15] | [13]

COC(=O)CSc1cc(N=c2sc(=O)n3n2CCCC3)c(F)cc1Cl
inactive: [16] | [4] | [6] | [9] | [10] | [12]
active: [2] 1.82 µM | [3] 0.0125 µM | [8] 1.9 µM | [15] 4.08 µM | [18] 9.13 µM | [13] 78.8 µM

CCNc1nc(N)nc(Cl)n1
inactive: [3] | [4] | [6] | [7] | [14] | [15] | [10] | [11] | [12] | [13]

O=C(Nc1ccc([N+](=O)[O-])cc1Cl)c1cc(Cl)ccc1O
active: [3] 1.65 µM | [10] 3.55 µM
inactive: [1] | [6] | [7] | [8] | [9] | [13]

CC(=O)[C@H]1CC[C@H]2[C@@H]3CCC4=CC(=O)CC[C@]4(C)[C@H]3CC[C@]12C
active: [3] 8.03 µM

CCCOC(=O)NCCCN(C)C
inactive: [1] | [16] | [3] | [4] | [6] | [8] | [14] | [9] | [10] | [11] | [12]

CC(=O)S[C@@H]1CC2=CC(=O)CC[C@]2(C)[C@H]2CC[C@@]3(C)[C@@H](CC[C@@]34CCC(=O)O4)[C@H]12
active: [3] 38.3 µM

S=C([S-])NCCNC(=S)[S-].[Mn+2]
active: [3] 1.04 µM | [10] 3.58 µM | [13] 88.1 µM
inactive: [1] | [4] | [5] | [6] | [8] | [14] | [15] | [11]
